Tests used:
Assay in all cases: PBM binding z-score (relative to random genomic background probes); higher = stronger binding; sequences stand for … in GC…GCGATTGACAGCGTAGAATGAAGG
[1] = test system: PPARg:RXRa DBDmut IVT, anti-RXR (DBD mutation: RXRa K156A/R161A, NR concentration 270 nM, RXRa partner concentration 90 nM)
Outline: (§1)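 Regression normalization was applied to scanned fluorescence from custom Agilent 4×180K protein-binding microarrays. Before scanning, arrays were incubated 1 h with ligand-free nuclear receptor dimers, and binding was detected with antibodies against each partner (one per run). Binding z-scores use the random background probes as reference.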

[2] = test system: PPARg:RXRa IVT, anti-PPARg (NR concentration 270 nM, RXRa partner concentration 90 nM)
Outline: as §1

[3] = test system: PPARg DBDmut:RXRa IVT, anti-PPARg (DBD mutation: PPARg1 K132A/R137A, NR concentration 270 nM, RXRa partner concentration 90 nM)
Outline: as §1

[4] = test system: PPARg DBDmut IVT, anti-PPARg (DBD mutation: PPARg1 K132A/R137A, NR concentration 270 nM)
Outline: as §1

[5] = test system: PPARg homodimer (NR concentration 180 nM)
Outline: as §1

[6] = test system: PXR:RXRa (NR concentration 270 nM, RXRa partner concentration 90 nM)
Outline: as §1

[7] = test system: PXR homodimer (NR concentration 270 nM)
Outline: as §1

[8] = test system: RARa:RXR (NR concentration 270 nM, RXRa partner concentration 90 nM)
Outline: as §1

[9] = test system: RARa homodimer (NR concentration 270 nM)
Outline: as §1

[10] = test system: RARb:RXRa (NR concentration 270 nM, RXRa partner concentration 90 nM)
Outline: as §1

For CCTACTGGCCCAAAGGTCATTGATTCCAATGCTC, the PBM binding z-score [1] was 0.578, the PBM binding z-score [2] was 3.61 and the PBM binding z-score [3] was -0.204. For the same sequence, the PBM binding z-score [4] was -0.16, the PBM binding z-score [5] was 2.07 and the PBM binding z-score [6] was 5. It also gave a PBM binding z-score [7] of 0.894, a PBM binding z-score [8] of 4.8 and a PBM binding z-score [9] of 1.12. The PBM binding z-score [10] was 4.44.
Sequence TAGCCTAGGACAGATCGGGCCAGTATACGCTATA has a PBM binding z-score [1] of -0.993, a PBM binding z-score [2] of -0.151 and a PBM binding z-score [3] of -0.673. The PBM binding z-score [4] was 0.0562, the PBM binding z-score [5] was -1.15 and the PBM binding z-score [6] was -0.732. The PBM binding z-score [7] was -0.768, the PBM binding z-score [8] was -0.695 and the PBM binding z-score [9] was -1.42. The PBM binding z-score [10] was -0.928.
For TGTCAAAGTACAAAGGTAACGTAAGTATCCACAC, the PBM binding z-score [1] was -0.385, the PBM binding z-score [2] was 2.33 and the PBM binding z-score [3] was 1.2. The PBM binding z-score [4] was 1.03, the PBM binding z-score [5] was 0.0149 and the PBM binding z-score [6] was 0.587. The PBM binding z-score [7] was -0.194, the PBM binding z-score [8] was 1.04 and the PBM binding z-score [9] was 0.713. For the same sequence, the PBM binding z-score [10] was 1.67.
TAGCCGAGGTCATGGGCCAGTATACCACGCGAAC was tested, and the PBM binding z-score [1] was 1.94, the PBM binding z-score [2] was 4.59 and the PBM binding z-score [3] was 1.31. It also gave a PBM binding z-score [4] of 0.953, a PBM binding z-score [5] of 2.7 and a PBM binding z-score [6] of 5.24. It also gave a PBM binding z-score [7] of 0.728, a PBM binding z-score [8] of 5.62 and a PBM binding z-score [9] of 0.741. The PBM binding z-score [10] was 5.01.
For CATGCAGGGTCAGCTAGGCCAGAGTAGGGACGGC, the PBM binding z-score [1] was 0.734, the PBM binding z-score [2] was 1.98 and the PBM binding z-score [3] was 0.517. For the same sequence, the PBM binding z-score [4] was -0.095, the PBM binding z-score [5] was 0.728 and the PBM binding z-score [6] was 2.2. For the same sequence, the PBM binding z-score [7] was -0.234, the PBM binding z-score [8] was 3.27 and the PBM binding z-score [9] was -0.247. The PBM binding z-score [10] was 4.14.
For TCATATAGGTAATACAGGTGAAAATCGGCATCTA, the PBM binding z-score [1] was 3.9, the PBM binding z-score [2] was 3.09 and the PBM binding z-score [3] was 1.52. For the same sequence, the PBM binding z-score [4] was 1.47, the PBM binding z-score [5] was 1.22 and the PBM binding z-score [6] was 0.9. It also gave a PBM binding z-score [7] of 0.486, a PBM binding z-score [8] of 1.46 and a PBM binding z-score [9] of 1.89. The PBM binding z-score [10] was 0.59.
Sequence GCTTGTAGATCAAGGTTAAGGAAGACTAAGCTAA has a PBM binding z-score [1] of 1.33, a PBM binding z-score [2] of 1.17 and a PBM binding z-score [3] of -0.221. The PBM binding z-score [4] was 0.338, the PBM binding z-score [5] was 0.301 and the PBM binding z-score [6] was 0.301. The PBM binding z-score [7] was -0.237, the PBM binding z-score [8] was 0.84 and the PBM binding z-score [9] was -0.272. It also gave a PBM binding z-score [10] of 0.798.
Work on CCTACTGGGCCAAGGTCATTGAACAGTCAAAGCA yielded a PBM binding z-score [1] of 3.68, a PBM binding z-score [2] of 4.69 and a PBM binding z-score [3] of -0.3. The PBM binding z-score [4] was -0.825, the PBM binding z-score [5] was 1.5 and the PBM binding z-score [6] was 3.32. For the same sequence, the PBM binding z-score [7] was 0.99, the PBM binding z-score [8] was 3.5 and the PBM binding z-score [9] was -0.309. The PBM binding z-score [10] was 3.5.
With CCTATTAGTTGACCATAAGGTCAACCGAAGCTCG the PBM binding z-score [1] was 1.02, the PBM binding z-score [2] was 2.48 and the PBM binding z-score [3] was 2.56. The PBM binding z-score [4] was 1.37, the PBM binding z-score [5] was 4.93 and the PBM binding z-score [6] was 4.62. It also gave a PBM binding z-score [7] of 2.57, a PBM binding z-score [8] of 5.3 and a PBM binding z-score [9] of 3.95. It also gave a PBM binding z-score [10] of 3.72.
ATCTCTAGGTAAAGTTCAGGGAAAGATCGATAGA gave a PBM binding z-score [1] of 2.67, a PBM binding z-score [2] of 2.44 and a PBM binding z-score [3] of 1.23. For the same sequence, the PBM binding z-score [4] was 1.09, the PBM binding z-score [5] was 2.21 and the PBM binding z-score [6] was 2.17. The PBM binding z-score [7] was 1.99, the PBM binding z-score [8] was 1.93 and the PBM binding z-score [9] was 1.68. The PBM binding z-score [10] was 2.99.
Sequence ACAGACAGGTGAGTGAAGGTAACACAGCTGGACG has a PBM binding z-score [1] of 0.662, a PBM binding z-score [2] of 0.632 and a PBM binding z-score [3] of 0.226. It also gave a PBM binding z-score [4] of -0.221, a PBM binding z-score [5] of 0.391 and a PBM binding z-score [6] of -0.00194. It also gave a PBM binding z-score [7] of 0.205, a PBM binding z-score [8] of 0.574 and a PBM binding z-score [9] of 0.248. It also gave a PBM binding z-score [10] of 0.597.
GCATATAGGTAATACAAGGTGAAAGTGCGATTGT gave a PBM binding z-score [1] of 3.95, a PBM binding z-score [2] of 3.56 and a PBM binding z-score [3] of 1.03. The PBM binding z-score [4] was 1.01, the PBM binding z-score [5] was 0.954 and the PBM binding z-score [6] was 0.734. It also gave a PBM binding z-score [7] of 0.452, a PBM binding z-score [8] of 1.35 and a PBM binding z-score [9] of 0.831. For the same sequence, the PBM binding z-score [10] was 0.52.
TCTGCTAGGTCAGTTGGTCAGCGAACGAGCTGCC was tested, and the PBM binding z-score [1] was 2.76, the PBM binding z-score [2] was 3.21 and the PBM binding z-score [3] was -0.0304. The PBM binding z-score [4] was 0.518, the PBM binding z-score [5] was 0.0639 and the PBM binding z-score [6] was 0.0473. It also gave a PBM binding z-score [7] of -0.82, a PBM binding z-score [8] of 0.461 and a PBM binding z-score [9] of -1.14. The PBM binding z-score [10] was 3.55.

— the supplement of paper PMC6555819
